Results on 101 molecules are retold here after ChEMBL document CHEMBL1201862, “PubChem BioAssay data set” (2004).

Structures are written as SMILES. Out of some 400,000 compounds screened, about 2,100 (0.53%) were called active. About 14% were inconclusive and are not listed. No rule for the calls is given here. This excerpt belongs to a sample that is enriched for actives.

Chain of Ataxin-2 (Homo sapiens) (Q99700 whole entry): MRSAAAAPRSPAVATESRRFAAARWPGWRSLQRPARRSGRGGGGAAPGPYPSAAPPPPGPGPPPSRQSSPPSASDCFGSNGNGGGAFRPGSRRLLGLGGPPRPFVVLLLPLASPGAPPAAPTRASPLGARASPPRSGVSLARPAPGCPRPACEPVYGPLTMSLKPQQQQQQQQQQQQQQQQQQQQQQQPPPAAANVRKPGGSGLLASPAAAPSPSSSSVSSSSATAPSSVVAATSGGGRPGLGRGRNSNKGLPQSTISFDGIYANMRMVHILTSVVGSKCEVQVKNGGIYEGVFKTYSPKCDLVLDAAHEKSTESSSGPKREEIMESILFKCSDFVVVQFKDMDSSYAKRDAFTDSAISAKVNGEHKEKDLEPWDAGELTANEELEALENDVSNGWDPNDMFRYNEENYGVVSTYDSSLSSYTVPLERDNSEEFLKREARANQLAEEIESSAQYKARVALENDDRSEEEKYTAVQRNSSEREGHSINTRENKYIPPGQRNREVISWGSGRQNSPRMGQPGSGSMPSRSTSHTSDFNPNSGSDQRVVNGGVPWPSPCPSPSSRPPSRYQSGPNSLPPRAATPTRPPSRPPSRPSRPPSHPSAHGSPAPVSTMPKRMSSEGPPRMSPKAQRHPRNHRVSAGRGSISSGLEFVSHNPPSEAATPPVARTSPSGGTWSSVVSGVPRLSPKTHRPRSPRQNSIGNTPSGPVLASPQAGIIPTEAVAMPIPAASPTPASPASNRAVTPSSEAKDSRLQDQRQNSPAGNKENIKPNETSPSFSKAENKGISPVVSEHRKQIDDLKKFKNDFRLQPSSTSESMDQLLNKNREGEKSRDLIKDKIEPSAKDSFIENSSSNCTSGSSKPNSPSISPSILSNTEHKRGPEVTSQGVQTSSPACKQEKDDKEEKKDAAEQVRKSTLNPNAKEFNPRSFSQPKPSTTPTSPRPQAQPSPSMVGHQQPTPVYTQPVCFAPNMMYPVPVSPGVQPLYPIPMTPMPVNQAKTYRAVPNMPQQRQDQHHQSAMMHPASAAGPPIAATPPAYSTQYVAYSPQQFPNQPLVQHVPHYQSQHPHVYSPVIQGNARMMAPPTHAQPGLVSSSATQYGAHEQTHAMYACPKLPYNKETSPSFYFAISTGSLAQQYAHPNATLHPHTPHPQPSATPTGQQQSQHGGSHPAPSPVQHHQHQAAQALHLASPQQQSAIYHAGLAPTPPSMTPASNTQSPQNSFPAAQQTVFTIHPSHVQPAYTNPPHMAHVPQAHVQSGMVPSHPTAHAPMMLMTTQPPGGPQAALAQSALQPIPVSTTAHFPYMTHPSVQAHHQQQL

This test has as its target Ataxin-2 (Homo sapiens) (UniProt Q99700). In words: qHTS for Inhibitors of ATXN expression. The test is classed as functional. For orientation: qHTS replaces the single test concentration by a dilution series.
In the case of `Nc1nc2nc(-c3cccs3)cc(C(F)(F)F)n2n1`, the Potency result was “inactive”.

Take `CCSc1nnc(NC(=O)c2ccc3ccccc3n2)s1`: the Potency was 35.5 µM (active).

Turning to `COc1ccc(NC(=O)c2ccc(S(=O)(=O)C(F)F)cc2)c(OC)c1`, the Potency result was “inactive”. Under `Cc1cc(C)c(C#N)c(SCc2ccc(F)cc2)n1` stands “inactive”.

For `COCc1c(C(=O)N/N=C/c2c[nH]c3ccccc23)nnn1-c1nonc1N`, the Potency entry was “inactive”. `Cc1ccc(C(=O)Nc2nc(C(N)Cc3ccc(C(F)(F)F)cc3)cs2)cc1` (stereo unspecified): the Potency was 39.8 µM (active).

Take `N#Cc1cc2c(=O)n3ccccc3nc2n(Cc2cccnc2)c1=O`: the Potency result was “inactive”.

`CC(C)CNC(=O)COC(=O)c1c2c(nc3ccccc13)/C(=C/c1cccs1)CC2`: the Potency result is “inactive”. As for `COc1ccc(OC)c(NC(=O)Nc2nc(C(N)CCc3ccccc3)cs2)c1` (stereo unspecified), the Potency is 39.8 µM (active).

Regarding `Brc1ccc(C2=CC(c3ccco3)n3ncnc3N2)cc1` (stereo unspecified), the Potency result is “inactive”. Take `O=C(Nc1cccnc1)Nc1cccc(F)c1`: the Potency result was “inactive”. As for `O=C(Nc1ccc2nc3n(c(=O)c2c1)CCCCC3)c1cc([N+](=O)[O-])ccc1F`, the Potency was 39.8 µM (active).

Turning to `COc1cccc(-c2ccc3c(N)c(C(=O)Nc4cc(C(F)(F)F)ccc4OC)sc3n2)c1`, the Potency entry was “inactive”. Consider `CCN(CC)C(=O)c1sc2nc(-c3ccccc3)ccc2c1N`, for which the Potency entry is “inactive”. `COc1ccc(/C=N/NC(=O)Nc2cccc3nsnc23)cc1`: the Potency entry is “inactive”.

As to `Cc1cc(Nc2ccc(F)cc2)n2c(nc3ccccc32)c1C#N`, the Potency entry is “inactive”. For `CN1C(=O)c2cccc3c(S(=O)(=O)N(C)C)ccc1c23`, the Potency result is “inactive”. Regarding `O=C(NCc1ccccc1Cl)[C@H]1CCCN1C(=O)[C@H]1CCCN1C(=O)c1cccc2ccccc12`, the Potency was 10 µM (active). Under `COc1ccccc1N/C=C/c1onc(C)c1[N+](=O)[O-]` stands “inactive”; under `COc1cc(-c2oc3ccc(C)cc3c(=O)c2O)cc(OC)c1OC`, “inactive”; under `CCc1cc2c(-c3ccccc3)cc(=O)oc2c2c1OCN(Cc1ccc(F)cc1)C2`, “inactive”. In the case of `Cc1nc(C)c(C(=O)OCC(=O)Nc2ccccc2)s1`, the Potency result is “inactive”.

For the molecule `CNCCCOc1ccc(C)cc1OC`, the Potency entry was “inactive”. Regarding `OCCC1CN(C2CCN(c3ccccc3F)CC2)CCN1Cc1ccccc1` (stereo unspecified), the Potency entry is “inactive”.

As to `Cc1ccc(C(=O)CSc2nnc(C3CC3)n2C2CC2)s1`, the Potency result was “inactive”. Regarding `CN(C)S(=O)(=O)c1ccc(SCC(=O)Nc2cccc(S(=O)(=O)N3CCCC3)c2)nc1`, the Potency entry is “inactive”. With `CN(Cc1nc(-c2cnccn2)no1)C1CC(C)(C)NC(C)(C)C1`, the Potency entry is “inactive”. Take `Oc1nc2ccccc2nc1/C=C/c1ccc(Cl)cc1`: the Potency result was “inactive”. As for `O=[N+]([O-])c1ccc(Sc2cccc[n+]2[O-])c2nonc12`, the Potency is 6.7 µM (active). For `COc1ccc(C(CCN(Cc2ccc(OC)c(OC)c2)C(=O)CCl)c2ccccc2)cc1` (stereo unspecified), the Potency is 31.6 µM (active). Turning to `COC(=O)C1=C(C)N(Cc2ccccc2)C(NCC(C)C)=N[C@H]1c1cccc(F)c1`, the Potency was 31.6 µM (active). Under `Cc1nc(SCc2ccccc2)nc2c1CCC2` stands “inactive”; under `CCCc1nn(-c2ccc([N+](=O)[O-])cc2)c(O)c1/C=N/CCCn1ccnc1`, “inactive”; under `Cc1ccc(-c2nnc(Nc3cccc(O)c3)c3ccccc23)cc1S(=O)(=O)NCC1CCCO1` (stereo unspecified), 39.8 µM (active). Take `Cc1ccc(S(=O)(=O)c2c(C)nn(C(C)(C)C)c2OC(=O)C(C)C)cc1`: the Potency entry was “inactive”. For `CC(C)C[C@H](NC(=O)c1[nH]cnc1C(=O)N[C@H](C)c1ccccc1)C(=O)OC(C)(C)C`, the Potency is 39.8 µM (active). The result for `COc1ccc2nc(N3CCCC3)c(C#N)cc2c1` reads “inactive”. Under `Cc1ccc2nc3c(cc(C(=O)NCC4CCCO4)c(=N)n3CCCOC(C)C)c(=O)n2c1` (stereo unspecified) stands “inactive”. Take `O=C(Nc1ccc2c(c1)OCCO2)c1cccnc1Oc1ccc(Cl)cc1`: the Potency entry was “inactive”.

Turning to `Cc1ccc(F)c([C@H]2[C@H]3C=CC[C@@H](C)[C@@H]3C(=O)N2Cc2ccccc2)c1`, the Potency was 39.8 µM (active). The result for `COc1ccc(-c2nc3c(-c4ccc(Cl)cc4)cnn3cc2C)cc1F` reads “inactive”. Consider `O=C(CN1CCCC1)Nc1ccc(Br)cc1`, for which the Potency entry was “inactive”. The result for `C=C(C(=O)c1ccccc1)C(c1ccccc1)C(C)C(=O)c1ccccc1` (stereo unspecified) reads 31.6 µM (active); that for `O=C(O)c1cccc(N2C(=O)c3cccc4c(Cl)ccc(c34)C2=O)c1`, “inactive”; that for `CC(Oc1cccc(Cl)c1)C(=O)Nc1nc(-c2ccccn2)cs1` (stereo unspecified), 39.8 µM (active). In the case of `COc1ccc(NC(=O)CSc2n[nH]c(C(C)C)n2)c([N+](=O)[O-])c1`, the Potency entry was “inactive”. The result for `CCN(CC)CCn1c(=N)n(CC(=O)c2ccc(Br)s2)c2ccccc21` reads “inactive”; that for `CC(C)(C)OC(=O)NCc1ccc(CNC(=O)c2[nH]cnc2C(=O)NC2CCN(C(=O)OC(C)(C)C)CC2)cc1`, 20 µM (active). The result for `Cc1cccn2c(=O)c3cc(C(=O)NCc4ccccc4)c(=N)n(CCCN4CCOCC4)c3nc12` reads “inactive”. In the case of `COc1cc(/C=C2\COC/C(=C\c3ccc(O)c(OC)c3)C2=O)ccc1O`, the Potency was 31.6 µM (active).

As to `COC(=O)c1ccc(N/C=C\C(=O)c2ccc3c(c2)OCO3)cc1`, the Potency result was “inactive”. As for `CN(C)/C=N/C(=S)Nc1cc(Cl)cc(Cl)c1`, the Potency entry is “inactive”. Under `Cc1ccc(Cl)c(NC(=O)COC(=O)c2ccccc2C(=O)c2ccc(Cl)c([N+](=O)[O-])c2)c1Cl` stands 20 µM (active). Turning to `Cc1ccc(OCC(=O)N(Cc2ccco2)C2CCS(=O)(=O)C2)cc1C` (stereo unspecified), the Potency entry is “inactive”.

For the molecule `NC(=O)c1sc2nc(-c3ccccc3)ccc2c1N`, the Potency result is “inactive”. Under `NC(=O)c1sc2nc(-c3ccccc3)c3c(c2c1N)CCCC3` stands “inactive”; under `CCc1nc(N2CCN(C(=O)CCl)CC2)c2c3c(sc2n1)CC(C)CC3` (stereo unspecified), 35.5 µM (active); under `COc1cc(CN2CCC3(CCC(CNC(=O)c4ccccc4)O3)CC2)cc(OC)c1` (stereo unspecified), 11.2 µM (active).

Turning to `O=C/C(=C\Nc1ccc(S(=O)(=O)CCO)cc1)c1nc2cc(Cl)ccc2o1`, the Potency result is “inactive”.

As for `CC(=O)c1c(C)[nH]c(C(=O)Nc2ccc(N3CCCCCC3)cc2)c1C`, the Potency result was “inactive”. For the molecule `CC(=O)c1cccc(NC(=O)c2ccccc2-c2ccccc2C(=O)O)c1`, the Potency result was “inactive”. `O=C(NCc1ccncc1)c1ccc(NS(=O)(=O)c2ccc(F)cc2)cc1`: the Potency entry is “inactive”. For `COC(=O)Cc1c(C)c2ccc3c(c2oc1=O)CN(Cc1ccc(Cl)cc1)CO3`, the Potency result is “inactive”. The result for `COCCCn1c(=N)c(C(=O)NC2CCCC2)cc2c(=O)n3cccc(C)c3nc21` reads “inactive”; that for `Cc1cccn2c(=O)c3cc(C(=O)NC4CCCC4)c(=N)n(CCc4ccccc4)c3nc12`, “inactive”; that for `NC(=O)NN=C1CCN2CCCc3cccc1c32`, “inactive”. As to `CCOC(=O)c1cc(C#N)c(Nc2ccccc2OC)nc1C(F)(F)F`, the Potency entry is “inactive”. Consider `Cn1cc(CN2CCN(Cc3ccc4c(c3)OCO4)CC2)c(-c2ccccc2F)n1`, for which the Potency result is “inactive”. With `COc1ccc(C(=O)/C=C/C(=O)N(CC(=O)NC2CCCCC2)Cc2ccccc2OC)c(O)c1`, the Potency is 26.7 µM (active). On to `CC(C)c1ccc(/C=C(\NC(=O)c2ccccc2)C(=O)NCCCn2ccnc2)cc1`, for which the Potency result is “inactive”.

Turning to `COC(=O)[C@H](Cc1ccccc1)NC(=O)NCc1ccccc1`, the Potency entry was “inactive”. Under `Cn1c(N)c(C(=O)N/N=C/c2ccccc2)sc1=S` stands “inactive”.

Turning to `CCCC1=Nc2ncnn2C(c2cccs2)/C1=C(\O)OCC` (stereo unspecified), the Potency result is “inactive”. Regarding `COc1ccc(OC)c(C2CC(=O)N3CN(c4ccccc4F)CSC3=C2C#N)c1` (stereo unspecified), the Potency result was “inactive”.

In the case of `N=c1n(Cc2ccccc2)c2ccccc2n1CC(O)COc1ccc(Cl)cc1Cl` (stereo unspecified), the Potency is 37.7 µM (active). `COC(=O)C1=C(C)N(Cc2ccccc2)C(NCc2ccc(OC)cc2)=N[C@H]1c1cccc(F)c1`: the Potency was 35.5 µM (active). In the case of `CCOC(=O)N1CCN(C(=O)c2cccn3c(=O)c4cc(Br)ccc4nc23)CC1`, the Potency entry was “inactive”. For the molecule `O=C(COC(=O)CCSc1ccccc1Cl)NCc1ccco1`, the Potency result was “inactive”.

Turning to `Cc1ccc2nc(NCC(N)=O)nc(-c3ccccc3)c2c1`, the Potency result was “inactive”. `CC(C)(C)NC(=O)C(c1cccnc1)N(C(=O)c1csnn1)c1ccccc1` (stereo unspecified): the Potency result was “inactive”. The result for `COCCCn1c(=N)c(C(=O)NCc2ccco2)cc2c(=O)n3cccc(C)c3nc21` reads “inactive”; that for `Cc1nc2c(OCc3ccc(OC(F)F)cc3)cccn2c1N(C)C(=O)CCC1CCCC1`, 39.8 µM (active). For `Nc1cccc2c1C(=O)N(C(=O)/C=C/c1ccc(F)cc1)C2=O`, the Potency result was “inactive”. `O=C(COc1ccccc1F)NCc1ccc(-n2cccc2)cc1`: the Potency result was “inactive”.

Regarding `CN(C)c1nc(-c2ccccc2)c2cc(Cl)ccc2n1`, the Potency entry was “inactive”. Regarding `COc1cccc(NC(=O)CN2C(=O)c3cccc4cccc2c34)c1`, the Potency entry was “inactive”.

With `Cc1c2c(n3c(nc4ccccc43)c1C#N)N(CCN1CCOCC1)CC2`, the Potency entry was “inactive”. The result for `COc1cccc(OC)c1-c1nn2c(-c3cc(-c4ccccc4)[nH]n3)nnc2s1` reads 31.6 µM (active); that for `Cc1cc(C)c(C(=O)Nc2ccccc2)c(CC(C)(C)C(=O)O)c1`, “inactive”.

As to `COc1ccc(NC(=O)NS(=O)(=O)c2ccc(C)cc2)cn1`, the Potency result is “inactive”. Turning to `CC(C)(C)[S+]([O-])N1Cc2cc(C(=O)NCc3ccc4c(c3)OCO4)nc(-c3cccc(-c4cc5ccccc5o4)c3)c2[C@@H]1CCO` (stereo partly specified), the Potency is 31.6 µM (active). `Cc1ccc(C23OCCN2CCn2nc4ccccc4c23)cc1` (stereo unspecified): the Potency result is “inactive”.

Take `COC(=O)C1=CN(CCCN2CCCC2=O)C=C(C(=O)OC)C1c1ccccc1C(F)(F)F`: the Potency entry is “inactive”. With `COC(=O)C(N)Cc1ccc(OC)c([N+](=O)[O-])c1` (stereo unspecified), the Potency result was “inactive”.

For `Cc1c(CC(=O)NCc2ccccc2Cl)c(=O)oc2cc(O)ccc12`, the Potency entry was “inactive”. As to `N=c1c(C(=O)NCC2CCCO2)cc2c(=O)n3ccccc3nc2n1Cc1ccc(Cl)cc1` (stereo unspecified), the Potency result is “inactive”.

With `CCCCNC(=O)C[C@@H]1C[C@@]2(C(=O)OC)CCCCC=C2N(CCC2=CCCCC2)C1=O`, the Potency was 39.8 µM (active).

Take `COc1ccccc1/C=C/C(=O)OCC(=O)NCc1ccc2c(c1)OCO2`: the Potency result was “inactive”. The result for `CC(Sc1ccccc1)C(=O)NN=C1CCCCCCC1` (stereo unspecified) reads “inactive”. For the molecule `C=CCn1nc([N+](=O)[O-])nc1Sc1cccc2cccnc12`, the Potency is 39.8 µM (active). Consider `CN(C)c1ccc(/C=N/NC(=O)c2ccccn2)cc1`, for which the Potency entry was “inactive”.
